Test results from PubChem BioAssay AID1851 (National Center for Advancing Translational Sciences (NCATS), 2009).
The whole screen tested about 16,000 compounds, of which about 2,600 (16%) were called active. Another 20% or so got no clear call; they are omitted. Calls follow the shape of the dose curve; as a rule, active = well fitted curve in the direction sought with a large enough effect; inconclusive = small, poorly fitted or top-dose-only effect, or effect the other way; inactive = no such curve, though single readings can be large or run the other way. These entries were drawn from the full list.

Target: Cytochrome P450 2D6 (Homo sapiens) (UniProt P10635)
Sequence (P10635 whole entry, looked up): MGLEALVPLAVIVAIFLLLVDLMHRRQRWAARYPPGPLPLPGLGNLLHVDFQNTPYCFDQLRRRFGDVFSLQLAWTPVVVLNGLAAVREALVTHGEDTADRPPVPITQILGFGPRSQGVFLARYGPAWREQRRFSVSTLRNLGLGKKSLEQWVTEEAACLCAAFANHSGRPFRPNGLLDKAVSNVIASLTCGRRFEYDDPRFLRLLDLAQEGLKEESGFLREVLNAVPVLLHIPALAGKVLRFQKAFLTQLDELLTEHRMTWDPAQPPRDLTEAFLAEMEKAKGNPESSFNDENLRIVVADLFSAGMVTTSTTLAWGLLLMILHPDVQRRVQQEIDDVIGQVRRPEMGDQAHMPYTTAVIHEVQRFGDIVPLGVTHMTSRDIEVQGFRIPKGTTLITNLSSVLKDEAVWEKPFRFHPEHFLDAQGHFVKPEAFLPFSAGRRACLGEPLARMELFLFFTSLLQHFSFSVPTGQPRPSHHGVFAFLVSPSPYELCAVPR
Test: Cytochrome panel assay with activity outcomes
Settings: recombinant CYP, pro-luciferin dealkylation, luminescence, p450-cyp2d6; series mostly up to 57.1 µM
% is scaled to controls: 0 for no effect and ±100 for the full control effect.

| SMILES | AC50 | activity, negative = inhibition |
| --- | --- | --- |
| Cc1cc(C)cc(-n2nnnc2SCC(=O)Nc2nc(-c3ccc(F)cc3)cs2)c1 | inactive | – |
| CCOc1ccccc1CNCCN1CCOCC1 | 12.6 µM (active) | – |
| Cc1noc(C)c1-c1cc(N2CCN(C)CC2)ncn1 | inactive | – |
| Cc1ccc(OCC(=O)N/N=C\c2c(C)n(C)c3ccccc23)c([N+](=O)[O-])c1 | inactive | – |
| Cc1nn(C)c(Cl)c1NC(=O)OCc1ccc(F)cc1 | inactive | – |
| CC(C)(Oc1ccc(Cl)cc1)C(=O)Nc1ccncc1 | 0.0316 µM (active) | – |
| O=c1cnc2cncnc2n1Cc1ccccc1 | inactive | – |
| CC(C)(C=O)Cc1cc(C(C)(C)C)c(O)c(C(C)(C)C)c1 | 25.1 µM (active) | – |
| c1ccc(CSc2nnc3c4ccccc4c4ccccc4c3n2)cc1 | – | -1.49% [at 11.4 µM] (inactive) |
| O=C1c2c(O)cc(O)cc2O[C@@H](c2ccc(O)c(O)c2)[C@H]1O | inactive | – |
| COc1ccccc1NC(=O)CCN1C(=O)C2CC=C(Cl)CC2C1=O (stereo unspecified) | inactive | – |
| CC(C)Cc1nnc(NC(=O)c2ccc([N+](=O)[O-])cc2)s1 | inactive | – |
| O=C(O)C1(Nc2ccc(Cl)cc2)CCCC1 | – | 7.94% [at 11.4 µM] (inactive) |
| CC1CCCC(C)N1C(=O)c1cc(-c2ccc(Cl)c(Cl)c2)on1 (stereo unspecified) | inactive | – |
| O=C(c1cccc(F)c1)N1CCC2(CC1)CCN(C(c1ccccc1)c1ccccc1)CC2 | 3.16 µM (active) | – |
| N[C@H](CCC(=O)NCS(=O)(=O)O)C(=O)O | inactive | – |
| C=CCOc1ccc(CNC(C)(C)CO)cc1OC | 1.41 µM (active) | – |
| Cc1ccccc1C(=O)Nc1ccc(N2CCOCC2)nc1 | inactive | – |
| CSc1nc(N)c2ncn([C@H]3O[C@H](COP(=O)(O)OP(=O)(O)O)[C@@H](O)[C@@H]3O)c2n1 | inactive | – |
| CCOC(=O)c1c(C)nc2c(c1-c1ccccc1)C(=O)CCC2 | inactive | – |
| CCC(C)NC(=O)C1CC(c2ccc(OC)cc2)=NO1 (stereo unspecified) | inactive | – |
| Cc1ccccc1/C=C1\OC(=O)c2ccccc21 | inactive | – |

| SMILES | AC50 | activity, negative = inhibition |
| --- | --- | --- |
| CC(C)NC[C@@H](O)COc1ccc(COCCOC(C)C)cc1 | inactive | – |
| Cc1ccc(C)c(NC(=O)Cn2c([N+](=O)[O-])cnc2C)c1 | inactive | – |
| Cc1nn(Cc2ccc(Cl)cc2)c(C)c1NC(=O)CSc1nc2c(c(C(F)(F)F)n1)CCc1ccccc1-2 | inactive | – |
| O=C1Nc2ccccc2C1=Nc1ccc(S(=O)(=O)Nc2nccs2)cc1 | – | 16.3% [at 11.4 µM] (inactive) |
| CCCc1cc2c(n1CCc1ccc(Cl)cc1)C(C)C1CN(C(=O)c3ccccc3)C(C)(C(=O)OC)C21 (stereo unspecified) | 5.01 µM (active) | – |
| O=C(O)CCNc1ccccc1C(=O)O | – | 3.09% [at 11.4 µM] (inactive) |
| C=CC[N+]1(CC#CCOC(c2ccccc2)c2ccccc2)CCOCC1 | 7.08 µM (active) | – |
| Cc1ccc(C)c(N2CCN(C(=O)c3ccc4nc(-c5ccco5)c(-c5ccco5)nc4c3)CC2)c1 | 3.16 µM (active) | – |
| COc1ccc(/C=C2\OC(=O)c3c(OC)cccc32)cc1OC | inactive | – |
| CC(C)[C@H](CO)Nc1nc(Nc2cc(N)cc(Cl)c2)c2ncn(C(C)C)c2n1 | inactive | – |
| Cc1cc(Oc2ccccc2)nc(NCc2ccccc2)n1 | inactive | – |
| CCN(Cc1ccncc1)C(=O)[C@@H](CO)c1ccccc1 | inactive | – |
| COc1ccc(NC(=O)N2CCCC3(CCN(C(=O)c4cnccn4)CC3)C2)cc1 | inactive | – |
| CCCCNC(=O)CSc1nc2cc(OC)c(OC)cc2c(=O)n1Cc1ccc(OC)cc1 | inactive | – |
| C[C@@H](CCc1ccc(O)cc1)NCCc1ccc(O)c(O)c1 | inactive | – |
| C1=C(CN2CCOCC2)COc2c1cccc2OC[C@@H]1CNCCO1 | inactive | – |
| Cc1cc(O)c(C(C)C)cc1NC(=O)Nc1cccc2ccccc12 | – | -5.76% [at 11.4 µM] (inactive) |
| COc1ccccc1CCn1c(=O)c(-c2cn(C)c3ccccc23)nc2cncnc21 | inactive | – |
| Cn1ncc2c(NCCc3ccccc3)nc(Cl)nc21 | 0.126 µM (active) | – |
| CC(C)(C)NC(=O)Cn1cnc([N+](=O)[O-])n1 | inactive | – |
| CC(C)(O)c1cn(-c2nonc2N)nn1 | inactive | – |
| [N-]=[N+]=Nc1ccc(C(=O)CSC[C@@H](NC(=O)CC[C@@H](N)C(=O)O)C(=O)NCC(=O)O)cc1 | inactive | – |

| SMILES | AC50 | activity, negative = inhibition |
| --- | --- | --- |
| COC(=O)c1ccc(C(NC(=O)c2ccccc2)[C@]2(C)C[C@H]2C2CCCCC2)cc1 (stereo partly specified) | inactive | – |
| O=C(CSc1ccc(Cl)cc1)Nc1cccc(NC(=O)c2ccco2)c1 | 6.31 µM (active) | – |
| COc1ccc(-c2cc(C(=O)Nc3cnn(Cc4ccccc4C)c3)no2)cc1OC | inactive | – |
| COc1ccc(C(=O)c2c[nH]c(C(=O)NCc3cccs3)c2)cc1 | inactive | – |
| CSCC[C@H](NC(=O)c1nn(C)c(=O)c2ccccc12)c1nc2ccccc2[nH]1 | inactive | – |
| COc1ccc(CCNc2cc(-c3ccccc3)nc3ncnn23)cc1 | inactive | – |
| Cn1cccc1C(=O)C(=O)Nc1cccc(Cl)c1Cl | inactive | – |
| CCCCOc1ccc(OC(=O)c2cccnc2)cc1 | inactive | – |
| O=C(CCC(=O)OCc1ccc(C(=O)Oc2ccccc2)cc1)Nc1cccc2ccccc12 | inactive | – |
| CCn1c(-c2ccccc2Cl)nn(CC(=O)Nc2ccccc2OC)c1=S | inactive | – |
| COc1cccc(N=c2oc3c(C)ncc(CO)c3cc2C(N)=O)c1 | inactive | – |
| Nc1nc(-c2cccnc2)cc(-c2cc(-c3cccnc3)nc(N)n2)n1 | – | -6.86% [at 11.4 µM] (inactive) |
| Cc1cccc(CNc2nc(-c3cccnc3)nc3ccccc23)c1 | 25.1 µM (active) | – |
| O=C(O)CSCCc1ccccc1 | – | -0.751% [at 11.4 µM] (inactive) |
| O=C(/C=C\c1ccc(O)c(O)c1)O[C@@H]1C[C@](O)(C(=O)O)C[C@@H](O)[C@@H]1O | inactive | – |
| CCC(C)Nc1c([N+](=O)[O-])cc(C)cc1[N+](=O)[O-] (stereo unspecified) | inactive | – |
| OCCNc1ncnc2c1ncn2[C@@H]1O[C@@H](CO)[C@H](O)[C@@H]1O | – | 3.15% [at 11.4 µM] (inactive) |
| Cc1ccc(S(=O)(=O)Nc2ccc(=O)n(Cc3ccc(Cl)c(Cl)c3)c2)cc1 | 3.98 µM (active) | – |
| CN(C)CN1C(=O)S/C(=C2/C(=O)N(CN(C)C)c3ccccc32)C1=O | – | -3.13% [at 11.4 µM] (inactive) |
| CC(C)=CCc1c2c(c3occ(-c4ccc(O)c(O)c4)c(=O)c3c1O)C=CC(C)(C)O2 | – | -0.0819% [at 11.4 µM] (inactive) |
| COc1ccccc1NC(=O)N1CCC(c2nnc(SCC(N)=O)n2C)CC1 | inactive | – |
| CO[C@H]1COC(=O)[C@H](C)COC(=O)[C@@H](Cc2ccccc2)NC(=O)C/C=C\[C@H]1C | – | 3.3% [at 11.4 µM] (inactive) |
